# Where “and” joins values, the source holds several entries; their conditions need not be identical. Identical values can stand only once. Inconclusive results are not listed. Entries that show only a call come without a potency. Calls of active or inactive are those of the source. Unless noted, calls follow the shape of the dose curve; as a rule, active = well fitted curve in the direction sought with a large enough effect; inconclusive = small, poorly fitted or top-dose-only effect, or another doubt; inactive = no such curve, though single readings can be large; an effect the other way counts as inactive or inconclusive.
# Columns and labels:
# [1] = Cell Viability - LYMP2-021 (AID 974);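 also: compound exposure lasts 24 hours at 37 °C; nearly all actives have a fitted effect of over 55% in size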
# How it was run: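 In qHTS format, compounds are tested against 2500 lymphoblastoid cells per well for 24 h; viable cell number is inferred from ATP-driven luciferase light, and Hill-equation fitting yields AC50 values.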
# [2] = Cell Viability - LYMP2-023 (AID 975);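 also: cellular ATP measured by luciferase luminescence as viability proxy; nearly all actives have a fitted effect of over 55% in size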
# How it was run: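 In this qHTS, ATP-based luciferase luminescence (CellTiter-Glo) is quantified in human lymphoblastoid cells after 24 hr compound treatment at 37 C; tetraoctylammonium bromide serves as positive control. Concentration-response curves are Hill-fitted to give AC50.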
# [3] = Cell Viability - LYMP2-025 (AID 976);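 also: cells exposed to compound for 24 h at 37 °C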
# How it was run: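 Luminescent ATP readout after 24 hr treatment of a human lymphoblastoid line (LYMP2-025, 2500 cells/well, 37 C). Reagent developed 30 min at room temperature; AC50 fitted with the Hill equation.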
# [4] = Cell Viability - LYMP2-002 (AID 977);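 also: compound exposure lasted 24 h at 37 °C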
# How it was run: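 In this qHTS viability screen, 2500 human lymphoblastoid cells per well receive compound for 24 hr at 37 C, and luciferase-based ATP luminescence gives the viability signal. Tetraoctylammonium bromide serves as positive control.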
# [5] = Cell Viability - LYMP2-006 (AID 978); also: nearly all actives have a fitted effect of over 60% in size
# How it was run: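 qHTS, 1536-well; 2500 cells/well, 5 hr 37 C; cpd 24 hr 37 C; CellTiter-Glo 30 min RT; luminescence. Tetraoctylammonium bromide pos. ctrl. AC50 via Hill eqn.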
# [6] = Cell Viability - LYMP2-007 (AID 979);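 also: cells exposed to compound for 24 h before reading; nearly all actives have a fitted effect of over 60% in size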
# How it was run: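 Measured via luciferase-based ATP quantitation: lymphoblastoid cells, 24 hr compound exposure at 37 C, AC50 from Hill fits.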
# [7] = Cell Viability - LYMP2-008 (AID 980);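 also: cells exposed to compound for 24 h at 37 °C; nearly all actives have a fitted effect of over 60% in size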
# How it was run: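 Measured: ATP-dependent luminescence, proportional to viable cell number, in human lymphoblastoid cells treated 24 hr with compound in complete culture medium. Values are AC50s from Hill-equation modelling of qHTS titrations.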
# [8] = Cell Viability - LYMP2-010 (AID 981); also: nearly all actives have a fitted effect of over 55% in size
# How it was run: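 This 24 hr viability screen uses LYMP2-010 lymphoblastoid cells, quantifies ATP via luciferase luminescence, and derives AC50 from Hill fits of qHTS concentration-response data.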
# [9] = Cell Viability - LYMP2-012 (AID 982);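 also: cellular ATP by luciferase luminescence where a drop means cytotoxicity; cells exposed to compound for one day before reading; nearly all actives have a fitted effect of over 55% in size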
# [10] = Cell Viability - LYMP2-014 (AID 983);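 also: cells exposed to compound for 24 h at 37 °C; nearly all actives have a fitted effect of over 50% in size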
# How it was run: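 Quantitative HTS in lymphoblastoid cells: 24 hr compound exposure, then CellTiter-Glo ATP luminescence. Positive control was tetraoctylammonium bromide, 6.4pM to 92 uM.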
# [11] = Cell Viability - LYMP2-018 (AID 985); also: nearly all actives have a fitted effect of over 50% in size
# How it was run: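 In this qHTS viability assay, cells are treated for 24 hr and cellular ATP is quantified by luciferase-based luminescence, with tetraoctylammonium bromide as positive control.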
# [12] = Cell Viability - LYMP2-020 (AID 986)
# How it was run: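 Cells at 2500 per well receive a 24 hr compound exposure at 37 C. Viability is measured as ATP-dependent luciferase luminescence, with AC50 modeled from qHTS concentration-response curves.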
# [13] = Cell Viability - LYMP2-022 (AID 987); also: nearly all actives have a fitted effect of over 55% in size
# How it was run: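 In this qHTS cytotoxicity screen, compound titrations were incubated 24 hr at 37 C with human lymphoblastoid cells in complete medium. Luciferase-based ATP luminescence provided the viability signal.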
# [14] = Cell Viability - LYMP2-024 (AID 988); also: nearly all actives have a fitted effect of over 60% in size
# How it was run: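 Cells at 2500 per well received compound for 24 hr after a 5 hr settling period. Viability was scored by CellTiter-Glo luminescence, with AC50 from Hill fits.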
# [15] = Cell Viability - LYMP2-026 (AID 989);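 also: cells exposed to compound for 24 h at 37 °C; nearly all actives have a fitted effect of over 50% in size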
# How it was run: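 Acute toxicity screen in complete culture medium, with 24 hr compound exposure at 37 C. Viability read as cellular ATP via luciferase reaction, with tetraoctylammonium bromide (6.4pM to 92 uM) as positive control.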
# [16] = Cell Viability - LYMP1-002 - Assay at 24 hr (AID 993)
# How it was run: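 Viability was judged from intracellular ATP using a luciferase read-out, following a 24-hour compound incubation at 37 C of lymphoblastoid cells seeded at 2500 per well. Concentration-response data were fitted to the Hill equation for AC50.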
# [17] = qHTS Assay for Lipid Storage Modulators (AID 1519; calls by dose curve); conditions: Drosophila S3 cells, BODIPY lipid droplet/cell ratio, laser cytometry, cells loaded with oleic acid
# How it was run: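 Cells seeded at 5,000 per well were treated with compounds over a concentration series and loaded with oleic acid (400 uM, as added). Lipid droplet fluorescence (488 nm excitation, 500-530 nm channel) was read by laser-scanning cytometry and normalized to 20 uM Triacsin C.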
# [18] = biological target: Alpha-galactosidase A (Homo sapiens) (UniProt P06280); experiment: Counterscreen for Glucocerebrosidase Inhibitors: qHTS Assay for Human alpha-Galactosidase at pH 4.5 (AID 992)
# How it was run: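 Steps: enzyme (2 nM final), then compound across 0.7 nM to 77 uM, then 80 uM fluorogenic galactopyranoside substrate; incubate 20 min at room temperature; quench at pH 10; measure fluorescence at 365/440 nm.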
# [19] = biological target: alpha-glucosidase (Oryza sativa, rice) (UniProt Q653V4); experiment: Counterscreen for Glucocerebrosidase Inhibitors: qHTS Assay for Rice alpha-Glucosidase at pH 5.0 (AID 997)
# How it was run: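 Endpoint fluorogenic assay at pH 5.0: compounds (0.7 nM to 77 uM) titrated against 4 nM rice enzyme and 400 uM 4-MU-alpha-glucoside for 20 min at room temperature; NaOH/glycine stop, read ex 365/em 440 nm, Hill-fitted AC50.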
# [20] = measured here: cell count channel max response
# [21] = measured here: lipid channel max response
# Chain of Alpha-galactosidase A (Homo sapiens) (P06280 whole entry, looked up): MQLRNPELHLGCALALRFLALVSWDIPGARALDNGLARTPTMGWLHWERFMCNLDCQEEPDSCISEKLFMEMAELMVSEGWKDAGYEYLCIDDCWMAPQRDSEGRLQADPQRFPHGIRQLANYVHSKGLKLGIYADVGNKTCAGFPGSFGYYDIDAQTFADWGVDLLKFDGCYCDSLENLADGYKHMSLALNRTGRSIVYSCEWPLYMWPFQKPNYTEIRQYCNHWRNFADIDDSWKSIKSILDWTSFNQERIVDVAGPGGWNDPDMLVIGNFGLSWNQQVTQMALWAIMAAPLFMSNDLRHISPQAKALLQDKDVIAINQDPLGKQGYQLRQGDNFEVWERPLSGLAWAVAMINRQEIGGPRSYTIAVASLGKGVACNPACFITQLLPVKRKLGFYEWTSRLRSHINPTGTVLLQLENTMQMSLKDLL
structure (smiles),measurement,setting,value
Cc1cc(CC(=O)O)n(C)c1C(=O)c1ccc(Cl)cc1,Potency,[1],inactive
same,Potency,[2],inactive
same,outcome,[3],inactive
same,outcome,[4],inactive
same,outcome,[5],inactive
same,Potency,[6],inactive
same,Potency,[7],inactive
same,Potency,[8],inactive
same,outcome,[9],inactive
same,outcome,[10],inactive
same,Potency,[11],inactive
same,Potency,[12],inactive
same,Potency,[13],inactive
same,outcome,[14],inactive
same,Potency,[15],inactive
same,Potency,[16],inactive
same,"activity change, negative = inhibition",[17]; at 25.7 µM (top of the series),-0.167% (inactive)
same,"activity change, negative = inhibition",[17]; at 57.5 µM (top of the series),7.69% (inactive)
same,max response,[17]; [20],-0.357% and 17.9%
same,max response,[17]; [21],0.164% and 28.7%
c1ccc2c(CC3=NCCN3)cccc2c1,"activity change, negative = inhibition",[17]; at 25.7 µM (top of the series),-0.324% (inactive)
same,"activity change, negative = inhibition",[17]; at 57.5 µM (top of the series),4.27% (inactive)
same,max response,[17]; [20],-14.5% and 1.91%
same,max response,[17]; [21],-13.5% and 9.6%
NCC(=O)CCC(=O)O,"activity change, negative = inhibition",[17]; at 57.5 µM (top of the series),1.06% (inactive)
same,max response,[17]; [20],6.63%
same,max response,[17]; [21],10.2%
CN(C)CCN(Cc1ccccc1)c1ccccn1,"activity change, negative = inhibition",[17]; at 57.5 µM (top of the series),1.48% (inactive)
same,max response,[17]; [20],12.3%
same,max response,[17]; [21],16.2%
CN(C)CCC=C1c2ccccc2CCc2ccccc21,outcome,[3],inactive
same,outcome,[18],inactive
same,Potency,[16],inactive
same,outcome,[19],inactive
same,"activity change, negative = inhibition",[17]; at 25.7 µM (top of the series),-5.26% (inactive)
same,"activity change, negative = inhibition",[17]; at 57.5 µM (top of the series),-0.124% (inactive) and 0.255% (inactive)
same,max response,[17]; [20],-13.5% and 9.92% and -13.3%
same,max response,[17]; [21],-18.6% and 12.5% and -14.8%
COc1ccc2c(c1)C(=O)N(CCc1ccc(S(=O)(=O)NC(=O)NC3CCCCC3)cc1)C(=O)C2(C)C,"activity change, negative = inhibition",[17]; at 25.7 µM (top of the series),-1.13% (inactive)
same,max response,[17]; [20],-22.2%
same,max response,[17]; [21],-23.3%
OC[C@H]1O[C@@H](O[C@@H]2[C@@H](CO)O[C@](O)(CO)[C@H]2O)[C@H](O)[C@@H](O)[C@H]1O,"activity change, negative = inhibition",[17]; at 57.5 µM (top of the series),-5.86% (inactive)
same,max response,[17]; [20],-20.2%
same,max response,[17]; [21],-24.3%
CN(C)CC[C@@H](c1ccc(Cl)cc1)c1ccccn1,"activity change, negative = inhibition",[17]; at 57.5 µM (top of the series),-0.0513% (inactive)
same,max response,[17]; [20],35.1%
same,max response,[17]; [21],34.2%
CCCCN(CCCC)CCCOC(=O)c1ccc(N)cc1,"activity change, negative = inhibition",[17]; at 25.7 µM (top of the series),-3.3% (inactive)
same,"activity change, negative = inhibition",[17]; at 57.5 µM (top of the series),6.89% (inactive)
same,max response,[17]; [20],-6.51% and -0.907%
same,max response,[17]; [21],-7.52% and 11.8%
C#CCN(C)Cc1ccccc1,outcome,[18],inactive
same,outcome,[19],inactive
same,"activity change, negative = inhibition",[17]; at 25.7 µM (top of the series),-2.03% (inactive)
same,max response,[17]; [20],-10.9%
same,max response,[17]; [21],-13.8%
CN(C)CCCN1c2ccccc2Sc2ccc(Cl)cc21,outcome,[18],inactive
same,outcome,[19],inactive
NCCNCCNCCN,Potency,[1],inactive
same,Potency,[2],inactive
same,outcome,[3],inactive
same,outcome,[4],inactive
same,Potency,[6],inactive
same,Potency,[7],inactive
same,Potency,[8],inactive
same,outcome,[9],inactive
same,outcome,[10],inactive
same,Potency,[11],inactive
same,Potency,[12],inactive
same,Potency,[13],inactive
same,outcome,[14],inactive
same,Potency,[15],inactive
same,Potency,[16],inactive

# Reference: PubChem BioAssay (NCATS)
